Hit rate of the full screen: of about 350,000 compounds, about 31,000 (8.9%) were called active. Inconclusive results (about 15%) are left out. Calls come from the whole dose curve; as a rule, active = well fitted inhibition curve with a large enough effect; inconclusive = small, poorly fitted or top-dose-only effect; inactive = no such curve, though single readings can be large or run the other way. Many of the other results were omitted from the sample, so actives are more common in it than they were.
Target: Histone-lysine N-methyltransferase EHMT2 (Homo sapiens) (UniProt Q96KQ7)
Sequence (Q96KQ7 913-1193 limits assumed): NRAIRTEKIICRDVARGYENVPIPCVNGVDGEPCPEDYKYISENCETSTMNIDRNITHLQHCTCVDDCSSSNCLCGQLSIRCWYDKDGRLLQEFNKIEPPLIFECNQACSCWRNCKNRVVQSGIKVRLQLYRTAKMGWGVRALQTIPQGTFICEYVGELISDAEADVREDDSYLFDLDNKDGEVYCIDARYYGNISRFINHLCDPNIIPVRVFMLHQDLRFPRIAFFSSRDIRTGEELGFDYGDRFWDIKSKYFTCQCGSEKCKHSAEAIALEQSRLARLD
Assay: qHTS Assay for Inhibitors of Histone Lysine Methyltransferase G9a; note: nearly all actives have a fitted effect of over 75% in size
Conditions: G9a H3K9 monomethylation, AlphaScreen, 2 h; series mostly up to 59 µM; activity, negative = inhibition: at the top concentration
Summary of the method: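 Compounds were preincubated with 20 nM G9a for 15 min, after which biotinylated H3K9 peptide (500 nM) and SAM (20 uM) started a 2 h room-temperature reaction. Monomethylated product was quantified by antibody-based AlphaScreen chemiluminescence.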
% is set by controls: 0 for no effect and ±100 for the full control effect; potency is the fitted concentration of half-maximal effect.

Compound	activity, negative = inhibition	Potency
COc1cccc(CNS(=O)(=O)c2ccc3c(c2)CC(C)N3C(C)=O)c1 (configuration not stated)	3.98% [at 102 µM] (inactive)	–
Cc1ccc(S(=O)(=O)N2CCCCC2)cc1C(=O)N1CCN(CCO)CC1	–	11.2 µM (active)
C/C(Cc1ccccc1)=N\NC(=O)CNC(=O)c1cccc(Br)c1	-2.2% (inactive)	–
COc1ccc(-c2nnc(SCC(=O)c3cccs3)o2)c(OC)c1	-1.85% [at 102 µM] (inactive)	–
O=C(C1CC(=O)N(C2CCCC2)C1)N1CCN(c2cccc(C(F)(F)F)c2)CC1 (configuration not stated)	-26.6% [at 102 µM] (inactive)	–
COc1ccc(C)cc1N(C)C(=O)c1c(C)oc2ncnc(N3CCOCC3)c12	-0.219% (inactive)	–
CCCCN(C(=O)c1nn(C)c(=O)c2ccccc12)c1c(N)n(CCC)c(=O)[nH]c1=O	-30.6% [at 12.7 µM] (inactive)	–
COc1ccc2cc(C3=CC(=O)C[C@H](c4ccc5c(c4)OCO5)C3)ccc2c1	7.57% [at 0.501 µM] (inactive)	–
COC(=O)c1sc(=S)n(-c2ccccc2)c1N	–	3.16 µM (active)
Cc1cccc(CC(=O)Nc2cccc(-c3cn4cccnc4n3)c2)c1	0.135% (inactive)	–
COCc1nnc(NC(=O)CS(=O)(=O)Cc2ccccc2)s1	-27% [at 12.7 µM] (inactive)	–
O=C(Nc1cccc2ccccc12)N1CCN(Cc2ccc3c(c2)OCO3)CC1	2.38% [at 12.7 µM] (inactive)	–
COc1cccc(C(=O)Nc2nnc(S(=O)(=O)N3CCCCC3)s2)c1	-15.3% [at 102 µM] (inactive)	–
CC(C)(C)c1ccc(C(=O)N2CCC(c3nc(-c4ccc(S(=O)(=O)N5CCCC5)cc4)no3)CC2)cc1	-29% (inactive)	–
CCCn1nc(C(=O)OCc2nc(N)nc(Nc3ccccc3C)n2)c2ccccc2c1=O	-4.37% [at 12.7 µM] (inactive)	–
COc1ccc(Nc2nc(Cl)nc(NCc3ccco3)n2)cc1	8.73% (inactive)	–
O=C(Nc1ccc2c(c1)OCO2)C1CC1(Cl)Cl (configuration not stated)	2.4% [at 12.7 µM] (inactive)	–
COC(=O)c1ccc(C2CC(=O)Nc3cc(OC)c(OC)cc32)cc1 (configuration not stated)	14.9% (inactive)	–
S=c1[nH]nc(-c2ccccc2)n1/N=C/c1c[nH]c2ccccc12	–	1.58 µM (active)
Cc1cc(=O)n2nc(N3CCCC(C(=O)NCc4cccc(Cl)c4)C3)sc2n1 (configuration not stated)	14.8% [at 102 µM] (inactive)	–
Cc1ccc(C(=O)c2ccc(N3CCN(C)CC3)c([N+](=O)[O-])c2)cc1	-20.6% (inactive)	–
CCc1ccccc1N1C(=O)CN(S(=O)(=O)CC)CC1(C)C(=O)NC1CCCCC1 (configuration not stated)	-17.2% (inactive)	–
O=C(NNc1ccccn1)c1ccc(Cl)nc1	–	3.55 µM (active)
COc1ccc(S(=O)(=O)NC(C)C(=O)Nc2cccc([N+](=O)[O-])c2)cc1 (configuration not stated)	–	50.1 µM (active)
Cc1ccc(NC(=O)Cn2cnc3nc4c(cc3c2=O)CCCC4)cc1Cl	2.05% (inactive)	–
CC(=O)Nc1ccc(C(=O)CSc2nc3ccc(C)cc3[nH]2)cc1	–	7.08 µM (active)
O=C(CC1C(=O)NCCN1Cc1ccc(-c2ccccc2)cc1)NCC1CCOCC1 (configuration not stated)	-23.9% [at 102 µM] (inactive)	–

From PubChem BioAssay AID504332 (National Center for Advancing Translational Sciences (NCATS), 2011)
